Experimental data from PubChem BioAssay.
The source made the active and inactive calls. Unless noted, the rule behind the calls is not given here.

How the values were obtained:
[1] = HepG2 liver cancer cell viability effects, profiling panel, resazurin fluorescence, 24 h, PK04 Diversity Set (AID 1172); conditions: higher = more signal; note: test concentration not given here
[2] = basal S. cerevisiae growth modulation, no modifier, primary screen, OD600, strain BY4716, 24 h, basal condition (AID 1173); conditions: OD600, 24 h, higher = more signal, called active from +8 up or from −8 down
[3] = MM1S myeloma cell viability, profiling panel, resazurin fluorescence, basal, 24 h, PK04 Diversity Set (AID 1174); conditions: higher = more signal, called active from +8 up or from −8 down;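 note: MM1S multiple myeloma cell line; test concentration not given here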
[4] = molecular target: Dihydroorotate dehydrogenase (quinone), mitochondrial (Plasmodium falciparum (isolate 3D7)) (UniProt Q08210); assay: PfDHODH enzyme inhibitors, primary screen, biochemical, C-terminal His tag, absorbance 600 nm (AID 1175); conditions: DCIP absorbance 600 nm, higher = more signal, called active from +8 up or from −8 down;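 note: recombinant parasite enzyme with a five histidine tag at its C terminus; test concentration not given here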
Sequence of Dihydroorotate dehydrogenase (quinone), mitochondrial (Plasmodium falciparum (isolate 3D7)) (Q08210 whole entry, looked up): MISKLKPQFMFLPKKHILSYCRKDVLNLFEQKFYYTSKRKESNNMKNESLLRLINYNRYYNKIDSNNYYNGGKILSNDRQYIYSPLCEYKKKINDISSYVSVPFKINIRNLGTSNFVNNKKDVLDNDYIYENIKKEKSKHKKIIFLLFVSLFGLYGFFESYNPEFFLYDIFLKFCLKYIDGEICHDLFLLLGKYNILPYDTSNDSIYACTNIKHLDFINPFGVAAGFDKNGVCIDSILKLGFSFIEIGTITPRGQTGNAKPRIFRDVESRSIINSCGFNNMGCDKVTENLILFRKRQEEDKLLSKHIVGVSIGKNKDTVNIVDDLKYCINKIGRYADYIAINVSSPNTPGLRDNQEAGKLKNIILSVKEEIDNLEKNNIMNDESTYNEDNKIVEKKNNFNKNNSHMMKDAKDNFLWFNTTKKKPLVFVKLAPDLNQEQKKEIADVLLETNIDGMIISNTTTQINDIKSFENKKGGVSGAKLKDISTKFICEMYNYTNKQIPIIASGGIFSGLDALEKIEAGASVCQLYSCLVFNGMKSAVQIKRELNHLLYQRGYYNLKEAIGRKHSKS

[5] = P. aeruginosa biofilm formation inhibitors, primary screen, strain PAO1, LB-PBS medium, absorbance 600 nm (AID 1176); note: test concentration not given here; conditions: P. aeruginosa PAO1 growth/biofilm, A600, 12 h; higher = more signal
[6] = S. cerevisiae RM11-1a growth modifiers, primary screen, strain RM11-1a, OD600, basal, 24 h (AID 1177); conditions: OD600, 24 h, higher = more signal, called active from +8 up or from −8 down;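 note: cultures grown under basal conditions with no added stressor; test concentration not given here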
[7] = E. coli acrAB mutant growth effects, primary screen, E. coli filamentation inducers, strain DRC39, OD650, 24 h (AID 1178); conditions: higher = more signal, called active from +8 up or from −8 down;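 note: growth measured as culture turbidity by optical density at 650 nm; test concentration not given here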
[8] = E. coli acrAB mutant growth effects, primary screen, E. coli filamentation inducers, strain DRC39, OD650, 48 h (AID 1179);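 note: screen aims at cell division blockers that make cells filament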; conditions: E. coli DRC39 delta-acrAB growth, higher = more signal, called active from +8 up or from −8 down
[9] = RPMI8226 myeloma cell viability, profiling panel, resazurin fluorescence, basal, 24 h, PK04 Diversity Set (AID 1180); conditions: higher = more signal;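 note: RPMI8826 multiple myeloma cell line at 5000 cells per well; test concentration not given here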
[10] = molecular target: E3 ubiquitin-protein ligase XIAP (Homo sapiens) (UniProt P98170); assay: XIAP binders, primary screen, biophysical, small-molecule microarray, fluorescence 635 nm (AID 1181); conditions: small-molecule microarray binding, higher = more signal;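 note: score merges 667 nm emission and signal to noise over triplicate slides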
Sequence of E3 ubiquitin-protein ligase XIAP (Homo sapiens) (P98170 whole entry, looked up): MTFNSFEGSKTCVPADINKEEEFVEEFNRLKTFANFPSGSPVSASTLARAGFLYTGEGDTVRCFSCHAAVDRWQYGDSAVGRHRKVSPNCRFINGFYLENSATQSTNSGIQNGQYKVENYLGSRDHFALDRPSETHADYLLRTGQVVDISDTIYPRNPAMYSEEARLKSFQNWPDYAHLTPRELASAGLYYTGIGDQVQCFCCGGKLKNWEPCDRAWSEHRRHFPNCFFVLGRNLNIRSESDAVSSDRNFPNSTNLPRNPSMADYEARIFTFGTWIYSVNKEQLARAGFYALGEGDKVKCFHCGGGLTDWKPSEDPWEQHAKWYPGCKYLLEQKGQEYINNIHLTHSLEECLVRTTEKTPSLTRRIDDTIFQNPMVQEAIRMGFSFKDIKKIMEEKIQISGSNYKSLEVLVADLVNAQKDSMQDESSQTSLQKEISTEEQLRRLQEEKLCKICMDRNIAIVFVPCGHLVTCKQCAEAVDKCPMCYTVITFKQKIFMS

| Structure (SMILES) | z-score [1] | z-score [2] | z-score [3] | composite z-score [4] | z-score [5] | z-score [6] | z-score [7] | z-score [8] | z-score [9] | composite z-score [10] |
| --- | --- | --- | --- | --- | --- | --- | --- | --- | --- | --- |
| C[N+](C)(C)CCCC[C@@H]1NC(=O)[C@H]2C[C@@H](C(=O)NCCCCCN)[C@@H](c3ccc(O)cc3)N2C1=O | 0.372 | -0.589 (inactive) | 0.715 (inactive) | -1.86 (inactive) | -1.14 (inactive) | -0.683 (inactive) | 0.553 (inactive) | 0.751 (inactive) | 1.24 | 0.0017 |
| CC(C)N1C(=O)[C@@]2(Cc3ccccc31)c1ccccc1C(=O)N(Cc1ccccc1)[C@H]2c1ccc(CO)cc1 | -0.147 | 2.07 (inactive) | 0.144 (inactive) | -19.1 (active) | 0.338 (inactive) | 1.69 (inactive) | 0.367 (inactive) | -0.665 (inactive) | 0.0769 | -0.337 |
| CC(C)C(=C=CC[C@H](O)c1cccc(OCCO)c1)C[C@H](O)c1ccccn1 | 1.91 | 0.589 (inactive) | 0.106 (inactive) | -0.332 (inactive) | 0.625 (inactive) | -0.69 (inactive) | 1.61 (inactive) | 1.5 (inactive) | 0.681 | 0.0436 |
| C=C(COC)/C(=C/C[C@@H](OC(=O)c1ccncc1)c1ccccc1OCCO)c1cnc2ccccc2c1 | -0.567 | -0.0618 (inactive) | 0.028 (inactive) | -3.66 (inactive) | -0.66 (inactive) | 0.0519 (inactive) | 0.825 (inactive) | 0.359 (inactive) | 0.0353 | 0.166 |
| CCCCN1CC=CC23O[C@@H]4C=CCCOC(=O)C4[C@H]2C(=O)N(CCO)[C@@H]3C1=O (stereo not given in full) | 0.551 | -0.0816 (inactive) | 0.309 (inactive) | 0.0051 (inactive) | 0.345 (inactive) | 0.13 (inactive) | -0.323 (inactive) | -0.414 (inactive) | -0.0692 | -0.104 |
| CC(C)C[C@@H]1NC(=O)[C@H]2C[C@@H](C(=O)O)[C@@H](c3cccc(OCCO)c3)N2C1=O | 0.109 | -0.25 (inactive) | -0.636 (inactive) | -1.19 (inactive) | 0.202 (inactive) | -0.79 (inactive) | -0.191 (inactive) | 0.421 (inactive) | 0.462 | 0.0845 |
| COC(=O)[C@@]1(Cc2ccc(F)cc2)[C@H]2c3cc(C(=O)N4CCCC4)n(Cc4ccc(OC(F)(F)F)cc4)c3C[C@H]2CN1C(=O)c1ccccc1 | 0.178 | 0.944 (inactive) | -0.799 (inactive) | -0.132 (inactive) | 0.827 (inactive) | 0.157 (inactive) | -0.961 (inactive) | -0.678 (inactive) | -0.453 | 0.0306 |
| COC(=O)[C@@]1(Cc2ccc(F)cc2)[C@H]2c3cc(C(=O)N(C)C)n(Cc4cccc5ccccc45)c3C[C@H]2CN1C(=O)c1ccccc1 | -0.488 | 1.91 (inactive) | -1.32 (inactive) | -0.0341 (inactive) | 1.75 (inactive) | 1.75 (inactive) | -0.609 (inactive) | -0.707 (inactive) | -1.04 | 1.6 |
| CCOC(=O)C1=C[C@@H](C(C)(C)C)N(S(=O)(=O)c2ccc(C)cc2)[C@H]1c1ccc(OC)cc1 | -0.294 | 1.9 (inactive) | -0.0789 (inactive) | -0.0972 (inactive) | -0.473 (inactive) | 1.88 (inactive) | 0.33 (inactive) | -0.27 (inactive) | -1.23 | -0.149 |
| Cc1ccc(S[C@]2(C(=O)NC(C)C)CC(=O)N(Cc3ccccc3)[C@@H]2c2ccc(CO)cc2I)cc1 | -0.885 | -2.23 (inactive) | -3.48 (inactive) | -0.489 (inactive) | 0.003 (inactive) | -0.101 (inactive) | -0.0759 (inactive) | 0.494 (inactive) | -2.8 | 0.301 |
| CC[C@@H]1C=C(C(=O)O)[C@H](c2cccc(Cl)c2)N1S(=O)(=O)c1ccc(C)cc1 | -0.722 | -0.423 (inactive) | -0.869 (inactive) | -0.831 (inactive) | -0.184 (inactive) | -0.285 (inactive) | -0.647 (inactive) | -0.55 (inactive) | -1.89 | 1.12 |
| C=C(CCCC)/C(=C/C[C@@H](OC(C)=O)c1ccc(OCCO)cc1)c1cc(C(=O)OC)ccc1OC | 0.353 | -0.107 (inactive) | -1.36 (inactive) | -2.64 (inactive) | 0.862 (inactive) | -0.319 (inactive) | 0.173 (inactive) | 0.107 (inactive) | -0.808 | -0.0274 |
| Cc1ccc(S[C@]2(C(=O)NC3CC3)CC(=O)N(C3Cc4ccccc4C3)[C@@H]2c2ccc(CO)cc2I)cc1 | -0.386 | -4.29 (inactive) | -2.54 (inactive) | 0.282 (inactive) | 0.0493 (inactive) | 0.283 (inactive) | 0.112 (inactive) | -0.266 (inactive) | -1.24 | -0.174 |
| CCCC1(C(=O)OC)C=C2C(=C(C(C)C)C(=O)C2C)CN1 (stereo not given) | -0.964 | 1.67 (inactive) | -1.13 (inactive) | -1.05 (inactive) | 0.495 (inactive) | 0.391 (inactive) | -0.314 (inactive) | 0.0752 (inactive) | -1.44 | 0.227 |
| COc1cc2c(cc1OC)CN(C(=O)[C@@H]1[C@H]3C(=O)O[C@H](c4ccccc4)[C@H](c4ccccc4)N3[C@H](c3ccc(O)cc3)[C@@]13C(=O)Nc1ccc(C#CC4=CCCCC4)cc13)CC2 | 0.192 | 0.45 (inactive) | 0.466 (inactive) | -0.151 (inactive) | 0.297 (inactive) | 1.48 (inactive) | -0.0342 (inactive) | 0.675 (inactive) | 0.233 | -0.0108 |
| CC(C)C[C@@H]1NC(=O)[C@@H]2C[C@H](C(=O)NCCCCCCNC(=O)CS)[C@H](c3ccc(O)cc3)N2C1=O | 0.0799 | -0.295 (inactive) | -0.471 (inactive) | -0.283 (inactive) | 1.97 (inactive) | 0.199 (inactive) | 0.306 (inactive) | -0.874 (inactive) | -0.898 | 0.291 |
| COc1ccc(CCNC(=O)[C@@H]2c3ccccc3C(=O)N(Cc3cc(F)cc(C(F)(F)F)c3)[C@H]2c2ccc(CO)cc2)cc1 | -0.162 | -0.314 (inactive) | 0.821 (inactive) | -0.179 (inactive) | -0.121 (inactive) | -0.209 (inactive) | 0.746 (inactive) | 0.387 (inactive) | 1.16 | -0.0835 |
| C=CC[C@H](OC(=O)Nc1ccc(SC)cc1)c1ccc(O)c(F)c1 | -0.124 | -15.5 (active) | -0.868 (inactive) | -1.32 (inactive) | 1.1 (inactive) | -11 (active) | 0.332 (inactive) | -0.343 (inactive) | -1.54 | 0.0297 |
| C[C@]1(C(=O)NCC(F)(F)F)c2ccccc2C(=O)N(Cc2cc(C(F)(F)F)cc(C(F)(F)F)c2)[C@H]1c1ccc(CO)cc1 | 0.373 | -0.234 (inactive) | 1.2 (inactive) | -0.954 (inactive) | 0.5 (inactive) | 0.507 (inactive) | 0.712 (inactive) | 0.827 (inactive) | 1.13 | -0.0099 |
| CO[C@H]1O[C@H](CO)[C@@H](OC(=O)Nc2cccc(F)c2)[C@H](OC(=O)c2cc3ccccc3[nH]2)[C@H]1OC(=O)c1cc2ccccc2[nH]1 | -2.49 | -0.21 (inactive) | -2.63 (inactive) | -0.603 (inactive) | 1.1 (inactive) | -0.67 (inactive) | 0.181 (inactive) | 1.02 (inactive) | -2.46 | 0.331 |
| O=C1N(Cc2ccccc2)c2ccccc2C[C@@]12N=C(c1ccc(OCCCO)cc1)O[C@H]2c1ccccc1 | -0.449 | -1.21 (inactive) | -2.11 (inactive) | 0.318 (inactive) | 2.26 (inactive) | 1.18 (inactive) | 0.0946 (inactive) | -0.928 (inactive) | -1.69 | 0.0918 |
| C=CC[C@]12N=C(c3ccc(OCCCO)cc3)O[C@H]1c1ccccc1N(CCC)C2=O | -0.151 | -1.91 (inactive) | -1.14 (inactive) | -0.536 (inactive) | 1.24 (inactive) | 0.208 (inactive) | 0.181 (inactive) | -0.464 (inactive) | -0.65 | 0.0655 |
| COc1cc2c(cc1O)C(C)N(Cc1sc3ccccc3c1Cl)CC2 (stereo not given) | 0.311 | -0.961 (inactive) | 0.0446 (inactive) | -2.64 (inactive) | 0.668 (inactive) | -0.123 (inactive) | 1.14 (inactive) | 0.717 (inactive) | -0.0875 | -0.148 |
| [N-]=[N+]=NCc1ccccc1[C@H]1OC(c2ccc(OCCCO)cc2)=N[C@@]1(CCS(=O)(=O)c1ccccc1)C(=O)NCCN1CCOCC1 | -0.152 | 0.256 (inactive) | 0.285 (inactive) | 0.12 (inactive) | 1.13 (inactive) | -0.199 (inactive) | -0.178 (inactive) | -0.35 (inactive) | 0.548 | -0.115 |
